Assay results taken from PubChem BioAssay (Tox21).
Results filed as inconclusive are left out. Activity calls are given as the source filed them. Unless noted, calls come from the whole dose curve; as a rule, active = well fitted curve in the direction sought with a large enough effect in the repeat runs; inconclusive = weak or mixed curves; inactive = no such curve, though single readings can be large; an effect the other way counts as inactive or inconclusive.

Key:
[1] = biological target: Acetylcholinesterase (Homo sapiens) (UniProt P22303); assay: Acetylcholinesterase (AChE) small molecule antagonists: enzyme-based qHTS assay (AID 1347397; calls by dose curve; note: nearly all actives have a fitted effect of over 55% in size; note: potency is the fitted concentration of half-maximal effect); details: Potency: AChE enzyme activity inhibition; outcome: AChE enzyme activity inhibition
Sequence of Acetylcholinesterase (Homo sapiens) (P22303 whole entry, looked up): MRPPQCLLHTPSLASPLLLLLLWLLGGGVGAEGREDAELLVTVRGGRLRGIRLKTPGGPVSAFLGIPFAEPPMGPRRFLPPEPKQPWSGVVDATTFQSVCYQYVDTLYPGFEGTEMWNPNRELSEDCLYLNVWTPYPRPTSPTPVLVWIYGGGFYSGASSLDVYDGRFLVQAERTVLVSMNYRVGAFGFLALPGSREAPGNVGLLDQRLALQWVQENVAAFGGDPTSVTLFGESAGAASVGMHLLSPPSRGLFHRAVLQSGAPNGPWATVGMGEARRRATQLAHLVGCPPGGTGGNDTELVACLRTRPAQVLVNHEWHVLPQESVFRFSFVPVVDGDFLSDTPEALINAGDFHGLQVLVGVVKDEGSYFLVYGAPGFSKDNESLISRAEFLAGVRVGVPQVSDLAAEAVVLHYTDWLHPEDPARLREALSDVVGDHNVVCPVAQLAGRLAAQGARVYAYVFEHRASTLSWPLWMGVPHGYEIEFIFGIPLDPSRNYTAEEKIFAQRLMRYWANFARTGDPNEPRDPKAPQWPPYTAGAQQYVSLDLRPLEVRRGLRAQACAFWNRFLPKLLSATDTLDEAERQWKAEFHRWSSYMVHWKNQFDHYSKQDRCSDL
How it was run: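 Recombinant human AChE (50 mU/mL) preincubated with compound 30 min at room temperature; acetylthiocholine plus DTNB then added, and thiocholine formation read colorimetrically after 10 min at room temperature. DMSO served as vehicle control.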

[2] = biological target: Acetylcholinesterase (Homo sapiens) (UniProt P22303); assay: Acetylcholinesterase (AChE) small molecule antagonists: fluorescence cell-based qHTS assay (AID 1347398; calls by dose curve; note: nearly all actives have a fitted effect of over 50% in size; note: potency is the fitted concentration of half-maximal effect); details: Potency: AChE activity; outcome: AChE activity
How it was run: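 SH-SY5Y cells (2000/well), attached overnight, incubated with compound 30 min at 37 C. Acetylthiocholine plus Thiolite Green then added for 40 min at room temperature. Thiocholine fluorescence (Ex/Em 490/520 nm) reports cellular AChE activity.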

[3] = biological target: Acetylcholinesterase (Homo sapiens) (UniProt P22303); assay: Acetylcholinesterase (AChE) small molecule antagonists: enzyme-based qHTS assay with human liver microsomes (AID 1347399; calls by dose curve; note: nearly all actives have a fitted effect of over 60% in size; note: potency is the fitted concentration of half-maximal effect); details: Potency: qHTS inhibition; outcome: qHTS inhibition
How it was run: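 Recombinant human AChE (50 mU/mL in the enzyme mix) and human liver microsomes (0.25 mg/mL final) were preincubated with compound and NADPH (0.25 mg/mL final) for 30 min at 37 C. Acetylthiocholine/DTNB was then added; thiocholine was read colorimetrically after 10 min at room temperature.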

[4] = biological target: Cytochrome P450 2C19 (Homo sapiens) (UniProt P33261); assay: Cytochrome P450 Family 2 Subfamily C Member 19 (CYP2C19) small molecule antagonists: luciferase reporter qHTS assay (AID 1671197); note: nearly all actives have a fitted effect of over 65% in size; note: potency is the fitted concentration of half-maximal effect
Sequence of Cytochrome P450 2C19 (Homo sapiens) (P33261 whole entry, looked up): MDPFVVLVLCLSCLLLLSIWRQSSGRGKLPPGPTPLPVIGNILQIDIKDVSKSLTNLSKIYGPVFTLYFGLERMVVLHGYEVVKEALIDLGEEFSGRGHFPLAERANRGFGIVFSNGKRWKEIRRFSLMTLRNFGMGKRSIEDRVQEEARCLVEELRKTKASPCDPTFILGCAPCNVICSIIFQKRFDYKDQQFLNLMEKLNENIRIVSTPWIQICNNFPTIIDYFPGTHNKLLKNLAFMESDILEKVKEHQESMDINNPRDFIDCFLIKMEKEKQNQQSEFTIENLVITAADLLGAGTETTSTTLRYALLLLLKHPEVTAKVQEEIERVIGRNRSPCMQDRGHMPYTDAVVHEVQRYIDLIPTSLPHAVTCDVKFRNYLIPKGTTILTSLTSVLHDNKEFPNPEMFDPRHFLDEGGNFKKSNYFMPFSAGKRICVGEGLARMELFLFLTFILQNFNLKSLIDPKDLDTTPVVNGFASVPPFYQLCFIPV
How it was run: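 CYP2C19 P450-Glo, 1536-well qHTS. Cpd + enzyme/proluciferin substrate 10 min RT; + NADPH regen, 37C 1 h; stop with luciferin detection reagent, 20 min RT, luminescence (RLU). Pos ctrl ketoconazole.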

[5] = biological target: Cytochrome P450 2C9 (Homo sapiens) (UniProt P11712); assay: Cytochrome P450 Family 2 Subfamily C Member 9 (CYP2C9) small molecule antagonists: luciferase reporter qHTS assay (AID 1671198); note: nearly all actives have a fitted effect of over 50% in size; note: potency is the fitted concentration of half-maximal effect
Sequence of Cytochrome P450 2C9 (Homo sapiens) (P11712 whole entry, looked up): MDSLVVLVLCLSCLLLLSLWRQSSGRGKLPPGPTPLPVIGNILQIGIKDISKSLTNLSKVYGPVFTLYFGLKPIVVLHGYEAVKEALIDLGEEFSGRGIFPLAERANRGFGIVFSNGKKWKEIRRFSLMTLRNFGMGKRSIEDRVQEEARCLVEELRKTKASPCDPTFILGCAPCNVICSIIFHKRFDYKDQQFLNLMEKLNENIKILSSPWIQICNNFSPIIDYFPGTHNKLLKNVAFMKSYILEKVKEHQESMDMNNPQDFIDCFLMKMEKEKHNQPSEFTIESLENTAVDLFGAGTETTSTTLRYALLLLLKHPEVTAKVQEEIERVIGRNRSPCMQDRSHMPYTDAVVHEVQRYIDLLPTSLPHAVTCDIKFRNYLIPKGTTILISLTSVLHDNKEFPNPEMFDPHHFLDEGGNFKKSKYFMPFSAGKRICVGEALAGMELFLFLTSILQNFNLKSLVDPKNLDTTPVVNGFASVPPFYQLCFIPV
How it was run: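 P450-Glo proluciferin substrate with CYP2C9 enzyme; 10 min RT preincubation, then NADPH regeneration 1 h at 37C; luciferin detection reagent 20 min RT, luminescence in relative luminescence units.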

[6] = biological target: Cytochrome P450 1A2 (Homo sapiens) (UniProt P05177); assay: Cytochrome P450 Family 1 Subfamily A Member 2 (CYP1A2) small molecule antagonists: luciferase reporter qHTS assay (AID 1671199); note: nearly all actives have a fitted effect of over 50% in size; note: potency is the fitted concentration of half-maximal effect
Sequence of Cytochrome P450 1A2 (Homo sapiens) (P05177 whole entry, looked up): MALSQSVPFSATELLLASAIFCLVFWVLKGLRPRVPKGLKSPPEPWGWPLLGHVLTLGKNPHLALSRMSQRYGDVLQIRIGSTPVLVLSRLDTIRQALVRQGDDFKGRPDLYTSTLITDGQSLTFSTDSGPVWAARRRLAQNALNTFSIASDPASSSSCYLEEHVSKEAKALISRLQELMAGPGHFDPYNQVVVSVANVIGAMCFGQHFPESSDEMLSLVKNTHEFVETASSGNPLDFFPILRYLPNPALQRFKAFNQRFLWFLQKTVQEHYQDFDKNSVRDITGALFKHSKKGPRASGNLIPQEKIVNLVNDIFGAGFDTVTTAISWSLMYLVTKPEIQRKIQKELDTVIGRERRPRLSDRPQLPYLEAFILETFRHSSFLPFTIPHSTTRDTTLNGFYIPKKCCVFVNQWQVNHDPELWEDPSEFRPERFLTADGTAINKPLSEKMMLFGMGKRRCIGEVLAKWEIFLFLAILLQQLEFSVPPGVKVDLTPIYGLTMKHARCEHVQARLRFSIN
How it was run: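 Enzymatic CYP1A2 assay, human, luminescent: 10 min compound–enzyme–substrate preincubation, 1 h NADPH-dependent turnover, 20 min detection step, room temperature throughout. Reduced light indicates lower CYP1A2 activity.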

[7] = biological target: Voltage-gated inwardly rectifying potassium channel KCNH2 (Homo sapiens) (UniProt Q12809); assay: Human Ether-a-go-go-Related Gene (hERG) channel small molecule antagonists: fluorescence cell-based qHTS assay (AID 1671200);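 note: hERG-expressing U2OS cells given a thallium stimulus after FluxOR II dye loading; series mostly up to about 77 µM; nearly all actives have a fitted effect of over 50% in size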
Sequence of Voltage-gated inwardly rectifying potassium channel KCNH2 (Homo sapiens) (Q12809 whole entry, looked up): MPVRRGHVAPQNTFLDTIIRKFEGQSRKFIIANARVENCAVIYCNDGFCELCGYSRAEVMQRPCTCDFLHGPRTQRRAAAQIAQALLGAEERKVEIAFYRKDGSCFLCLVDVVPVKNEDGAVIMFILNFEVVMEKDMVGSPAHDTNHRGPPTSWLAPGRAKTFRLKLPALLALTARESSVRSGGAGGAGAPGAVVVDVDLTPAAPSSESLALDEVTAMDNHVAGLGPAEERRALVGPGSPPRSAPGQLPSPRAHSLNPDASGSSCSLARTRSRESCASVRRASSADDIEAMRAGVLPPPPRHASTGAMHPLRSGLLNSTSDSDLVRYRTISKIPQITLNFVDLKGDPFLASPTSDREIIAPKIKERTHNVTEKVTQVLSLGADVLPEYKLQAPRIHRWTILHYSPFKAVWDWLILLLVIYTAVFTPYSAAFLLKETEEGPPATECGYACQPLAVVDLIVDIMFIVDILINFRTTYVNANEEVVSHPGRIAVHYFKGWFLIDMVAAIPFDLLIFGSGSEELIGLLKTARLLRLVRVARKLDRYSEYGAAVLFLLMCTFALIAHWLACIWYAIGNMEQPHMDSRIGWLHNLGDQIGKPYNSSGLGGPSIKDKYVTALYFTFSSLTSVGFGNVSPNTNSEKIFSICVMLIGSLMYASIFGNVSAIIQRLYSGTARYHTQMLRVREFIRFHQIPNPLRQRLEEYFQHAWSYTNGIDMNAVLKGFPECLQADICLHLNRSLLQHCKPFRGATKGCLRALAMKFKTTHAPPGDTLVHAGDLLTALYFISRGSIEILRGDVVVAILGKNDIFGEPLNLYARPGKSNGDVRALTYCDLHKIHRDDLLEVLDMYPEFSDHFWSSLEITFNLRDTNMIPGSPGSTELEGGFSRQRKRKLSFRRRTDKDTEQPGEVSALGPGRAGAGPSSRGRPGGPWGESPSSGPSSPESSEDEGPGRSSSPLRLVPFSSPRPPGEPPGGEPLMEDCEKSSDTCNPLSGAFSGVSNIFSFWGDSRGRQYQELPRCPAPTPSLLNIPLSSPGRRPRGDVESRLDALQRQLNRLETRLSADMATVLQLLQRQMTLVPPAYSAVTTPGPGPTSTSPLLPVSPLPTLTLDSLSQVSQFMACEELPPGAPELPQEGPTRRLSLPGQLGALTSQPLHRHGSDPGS
How it was run: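 hERG-U2OS cells plated overnight at 37 C, loaded with FluxOR II dye 1 h at RT in dark; after 10 min, thallium stimulus added. Fluorescence (480/540 nm) read kinetically for 2 min at 1 s intervals.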

[8] = biological target: Cytochrome P450 3A4 (Homo sapiens) (UniProt P08684); assay: Cytochrome P450 Family 3 Subfamily A Member 4 (CYP3A4) small molecule antagonists: luciferase reporter qHTS assay (AID 1671201)
Sequence of Cytochrome P450 3A4 (Homo sapiens) (P08684 whole entry, looked up): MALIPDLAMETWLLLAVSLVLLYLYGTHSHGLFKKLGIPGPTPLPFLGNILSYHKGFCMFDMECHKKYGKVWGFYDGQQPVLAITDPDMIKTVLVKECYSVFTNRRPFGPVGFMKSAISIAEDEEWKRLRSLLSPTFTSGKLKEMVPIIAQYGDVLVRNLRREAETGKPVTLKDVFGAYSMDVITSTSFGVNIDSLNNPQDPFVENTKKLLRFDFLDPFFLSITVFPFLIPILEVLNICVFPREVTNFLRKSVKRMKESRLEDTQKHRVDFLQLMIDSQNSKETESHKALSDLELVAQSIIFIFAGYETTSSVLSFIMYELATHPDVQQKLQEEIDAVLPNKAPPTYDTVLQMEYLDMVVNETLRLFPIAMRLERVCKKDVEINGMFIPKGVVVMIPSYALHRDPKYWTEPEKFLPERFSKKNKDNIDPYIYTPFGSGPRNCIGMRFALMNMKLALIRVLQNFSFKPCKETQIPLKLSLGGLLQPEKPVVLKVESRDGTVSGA
How it was run: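 P450-Glo CYP3A4 luminescent assay: compounds preincubated 10 min at room temperature with enzyme and proluciferin substrate, NADPH regeneration added, 1 h room-temperature reaction, stopped with luciferin detection reagent; luminescence read after 20 min. Ketoconazole positive control.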

[9] = biological target: Cytochrome P450 2D6 (Homo sapiens) (UniProt P10635); assay: Cytochrome P450 Family 2 Subfamily D Member 6 (CYP2D6) small molecule antagonists: luciferase reporter qHTS assay (AID 1671196)
Sequence of Cytochrome P450 2D6 (Homo sapiens) (P10635 whole entry, looked up): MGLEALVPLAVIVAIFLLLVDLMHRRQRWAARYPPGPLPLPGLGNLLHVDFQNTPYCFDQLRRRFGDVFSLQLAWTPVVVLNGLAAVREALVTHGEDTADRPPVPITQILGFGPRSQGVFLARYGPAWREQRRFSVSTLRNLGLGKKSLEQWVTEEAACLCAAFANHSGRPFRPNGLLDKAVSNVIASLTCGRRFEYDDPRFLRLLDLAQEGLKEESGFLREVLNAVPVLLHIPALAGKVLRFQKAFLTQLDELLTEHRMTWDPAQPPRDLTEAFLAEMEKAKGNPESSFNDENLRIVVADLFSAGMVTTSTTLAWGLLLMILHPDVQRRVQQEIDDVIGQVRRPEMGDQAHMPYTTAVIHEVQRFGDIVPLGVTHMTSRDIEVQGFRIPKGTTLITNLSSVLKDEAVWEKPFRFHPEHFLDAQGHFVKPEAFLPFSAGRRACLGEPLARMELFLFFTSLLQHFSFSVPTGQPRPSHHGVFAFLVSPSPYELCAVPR
How it was run: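 Each well received CYP2D6 with its proluciferin substrate and chemical, sat 10 min, then got NADPH regeneration solution for 1 h at room temperature. Luminescence in RLU served as the activity measure.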

Measured: Potency

CCC(C(N)=O)N1CCCC1=O (configuration not stated)
not listed: [9]
inactive: all other assays above

COP(=O)(O)OC
active: [6] 32.8 µM
not listed: [4] | [9]
inactive: all other assays above

CON(C)C(=O)Nc1ccc(Br)cc1
active: [6] 5.64 µM
not listed: [4] | [5]
inactive: all other assays above

C1CN2CCC1CC2
active: [4] 43.6 µM
not listed: [6] | [9]
inactive: all other assays above

CC1NCCOC1c1ccccc1 (configuration not stated)
not listed: [9]
inactive: all other assays above

CCC(CC)(CNC(=O)CCCO)c1cccc(OC)c1
inactive: [1] | [2] | [3] | [6] | [7]

CCOC(=O)Nc1cccc(OC(=O)Nc2ccccc2)c1
inactive: [1] | [2] | [3] | [7]
active: [4] 20 µM

CC1=C2[C@H]3OC(=O)[C@@H](C)[C@@H]3CC[C@@]2(C)C=CC1=O
not listed: [5] | [8] | [9]
inactive: all other assays above

CCC(=O)c1ccc(Cl)cc1
not listed: [4] | [6] | [9]
inactive: all other assays above

C=CC=O
not listed: [4] | [6]
inactive: all other assays above

BrCCc1ccccc1
not listed: [6] | [9]
inactive: all other assays above

C(COCC1CO1)OCC1CO1 (configuration not stated)
not listed: [6] | [9]
inactive: all other assays above

O=C(O)c1c(Cl)ccc2cc(Cl)cnc12
active: [5] 79.6 µM
not listed: [4] | [6]
inactive: all other assays above

Cl/C=C/CCl
not listed: [4] | [6] | [9]
inactive: all other assays above

O=c1[nH]c2ccccc2o1
not listed: [4] | [6] | [9]
inactive: all other assays above

S=C=S
active: [5] 49.7 µM | [6] 39.5 µM
not listed: [4] | [9]
inactive: all other assays above

Cc1ccc(-c2nc3ccc(C)cn3c2CC(=O)N(C)C)cc1
active: [6] 27.5 µM
not listed: [8] | [9]
inactive: all other assays above

CCOC(=O)NC(C)(C)Cc1ccc(Cl)cc1
active: [4] 4.36 µM | [5] 15.5 µM
not listed: [6] | [9]
inactive: all other assays above

CNC(=O)Oc1cc(C)c(N(C)C)c(C)c1
active: [1] 2.25 µM | [2] 0.797 µM | [3] 12.6 µM | [4] 79.7 µM | [6] 10 µM
inactive: [5] | [7] | [8]

O=CCCl
not listed: [4] | [5]
inactive: all other assays above

CCOC(=O)COc1ccc(Cl)cc1Cl
active: [4] 22.4 µM | [6] 31.7 µM
not listed: [3] | [5]
inactive: all other assays above
